ssDAF12 agonist – activators of S. stercoralis DAF-12 nuclear receptor; HEK293 ssDAF-12/GRIP1 lit1-tk-luc reporter, luminescence; % of 3 µM dafachronic acid response; activation, % at 6.8 µM; actives 1% (n = 370,000); AID 652126;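 active = activation above the mean over all tested compounds plus 3 SD, cut at about 0.9% in these data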;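 also: 0% = DMSO-only wells and 100% = 3 µM delta7-dafachronic acid wells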
Wee1 degr inh – inhibitors of human Wee1 degradation; P30291; HeLa Luc-Wee1K328M stability, luciferase luminescence; 100% = proteasome inhibitor MG132 effect; reporter increase, % at 5 µM; actives 1.2% (n = 220,000);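 active = activation above the mean of all tested compounds plus 3 SD, set per screening run, cut at about 8.8% in these data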;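 also: cells exposed to compound for 20 h before luminescence read; 0% = DMSO alone and 100% = MG132 at 30 µM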
Target sequence (P30291 whole entry K328M): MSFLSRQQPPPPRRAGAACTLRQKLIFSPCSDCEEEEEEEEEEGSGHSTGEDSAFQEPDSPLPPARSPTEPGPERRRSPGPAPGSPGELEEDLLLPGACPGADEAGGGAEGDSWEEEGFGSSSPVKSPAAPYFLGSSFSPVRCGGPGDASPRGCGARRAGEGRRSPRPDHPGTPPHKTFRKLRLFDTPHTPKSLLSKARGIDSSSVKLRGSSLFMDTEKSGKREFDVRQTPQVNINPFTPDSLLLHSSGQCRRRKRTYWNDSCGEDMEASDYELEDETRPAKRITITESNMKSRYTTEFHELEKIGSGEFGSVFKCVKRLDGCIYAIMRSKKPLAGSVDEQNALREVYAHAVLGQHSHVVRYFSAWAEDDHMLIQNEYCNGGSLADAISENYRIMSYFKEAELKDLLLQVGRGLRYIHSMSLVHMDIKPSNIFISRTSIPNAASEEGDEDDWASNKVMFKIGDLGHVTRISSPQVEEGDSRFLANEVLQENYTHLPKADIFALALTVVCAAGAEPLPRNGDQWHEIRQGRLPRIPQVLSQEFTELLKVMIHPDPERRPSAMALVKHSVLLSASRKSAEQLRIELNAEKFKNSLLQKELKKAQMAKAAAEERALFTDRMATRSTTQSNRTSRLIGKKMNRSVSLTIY
hcDAF-12 act – activators of H. contortus DAF-12 nuclear receptor. HEK293 hcDAF-12 lit1-tk-luc reporter, luminescence; 0% DMSO, 100% Δ7-dafachronic acid. activation, % at 6.8 µM. actives 1.4% (n = 370,000);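 active = activation above the mean of all tested compounds plus 3 SD, cut at about 5.5% in these data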;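 also: 100% = response to 3 µM Δ7-dafachronic acid high control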
hgDAF12 agonist – hgDAF-12 agonism, primary luciferase screen; HEK293 GAL4-hgDAF12 UAS-luciferase reporter, agonist luminescence; normalized to butyrate control; activation, % at 6.8 µM; actives 1.8% (n = 370,000); AID 687014;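 active = activation above a cutoff set at the mean of all screened compounds plus 3 SD, cut at about 10% in these data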;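 also: 0% = DMSO wells and 100% = sodium butyrate wells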
DAX1 inh-1 – blocks DAX1 repression of SF-1 activated StAR promoter | HEK293T StAR-luciferase reporter, SF-1/DAX-1 repression relief | actives 1.1% (n = 370,000) | inhibition, % at 6.8 µM | AID 652010;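 active = inhibition above the mean over all tested compounds plus 3 SD, cut at about 3.6% in these data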;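 also: 0% = DAX-1 cells with DMSO and 100% = cells lacking DAX-1 with DMSO; higher inhibition means more luminescence from relief of DAX-1 repression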
DAX1 inh-2 – inhibitors of human orphan nuclear receptor DAX1 (NR0B1); P51843; HEK293 Gal4-DAX1 luciferase reporter, luminescence; inhibition, % at 6.75 µM; actives 0.99% (n = 340,000); AID 504766;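 active = inhibition above the mean over all tested compounds plus 3 SD, cut at about 4.2% in these data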;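 also: 0% = DAX1-transfected cells with DMSO and 100% = empty-vector control cells with DMSO; inhibition shows as a rise in luminescence from relieved DAX1 repression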
An asterisk follows results filed as active; . = no result shown. An excerpt weighted towards active compounds, which were near 4.6% of everything screened.

SMILES	ssDAF12 agonist	Wee1 degr inh	hcDAF-12 act	hgDAF12 agonist	DAX1 inh-1	DAX1 inh-2
N#C/C(=C\c1ccc(N2CCOCC2)o1)C(=O)NCC1CCCO1 (centres undefined)	12*	0	-2	1	0	-1
O=C(Cn1cncn1)c1ccccc1	0	1	-2	0	0	5.7*
COc1ccccc1CC(=O)O/N=C(\N)c1ccccn1	0	-1	1	5	1	1
CNC(=O)Nc1ccc(S(N)(=O)=O)cc1	-1	5	-1	-1	0	0
COC(=O)c1c(C)cc(C)n2c1nc1ccccc12	-1	9.8*	-1	1	-1	-1
O=C(/C=C/c1ccc(Br)cc1)N1CCN(c2cccc(C(F)(F)F)c2)CC1	-1	-1	6.4*	-2	2	-1
Cc1ccc(CNC(=O)OC(C)(C)C)c(/C=C/S(=O)(=O)NCc2ccc(F)cc2)c1	-1	.	-3	-1	-2	.
CCn1c(SCCN2CCCCC2)nc2c1c(=O)n(C)c(=O)n2C	0	.	2	1	0	0
COc1ccccc1C=NN=C(NN=Cc1ccccc1OC)NN=Cc1ccccc1OC	-1	.	-1	-7	-3	-1
N#CC1=C(O)C(c2ccccc2)n2c1nc(=O)c1ccccc12 (centres undefined)	-1	-3	1	2	1	7.3*
O=[N+]([O-])c1cc(C=Nc2ccc3ccccc3c2)ccc1Br	1.2*	5	2	5	1	1
Cc1ccc(-c2ccc(NC(=O)C3C4C=CC(C4)C3C(=O)O)cc2)o1 (centres undefined)	-1	0	1	13*	1	0
Cc1cccc(C)c1NC(=O)C(c1ccccc1)N1CCN(C)CC1 (centres undefined)	-1	.	2	0	4.4*	.
Nn1c(SCC(=O)Nc2nccs2)nnc1-c1cccnc1	-1	.	-2	1	0	0
O=C(CC1S/C(=N/N=C/c2c[nH]c3ccc(OCc4ccccc4)cc23)NC1=O)Nc1ccccc1 (centres undefined)	-2	8.9*	0	-1	0	-1
CC(SCc1ccccc1)C(=O)Nc1ccccc1-c1ccccc1 (centres undefined)	-1	3	6.1*	0	0	1
Cc1ccsc1/C=N/NC(=O)c1ccncc1	-1	-1	2	4	0	0
CCCCn1c(N)c(N(CCOC)C(=O)c2cc(-c3ccncc3)nc3ccccc23)c(=O)[nH]c1=O	-1	.	-1	-3	0	1
O=c1c2ccccc2oc2cc(-c3ccc4cc[nH]c4c3)ccc12	-1	.	2	5	2	0
COc1ccc2cc(C(=O)NCCCN3CCCC3=O)[nH]c2c1	0	.	6.2*	4	1	0
CC(C)CC(=O)N/C(N)=N/c1nc2ccccc2o1	-1	1	3	9	2	5.3*
CC(C)CCNC(=O)[C@H]1COC(O)([C@H](Cc2ccccc2)NC(=O)[C@@H](NC(=O)OCc2ccccc2)C(C)C)CN1C (some centres undefined)	-1	.	1	1	.	.
C/C(=N\NC(=O)c1sccc1C)c1cccnc1	0	.	4	9	4.2*	1
COc1ccc2cc(-c3cc(C(=O)OCC(=O)NC4CCS(=O)(=O)C4)c4ccccc4n3)ccc2c1 (centres undefined)	0	2	4	15*	4.4*	-1
CS(=O)(=O)c1ccc(Cl)c(NC(=O)CN2CCCC2c2ccc3c(c2)OCCCO3)c1 (centres undefined)	-1	.	-1	11*	-3	0
SMILES	ssDAF12 agonist	Wee1 degr inh	hcDAF-12 act	hgDAF12 agonist	DAX1 inh-1	DAX1 inh-2
Cc1cccc(CSCC(=O)N2CCN(S(=O)(=O)c3ccccc3C#N)CC2)c1	0	.	0	-1	0	1
CC(C)c1ccc(CNc2ccc([N+](=O)[O-])cn2)cc1	-1	1	3	12*	3.9*	1
CCc1ccc(N2C(=O)CC(Cn3nc(C)cc3C)C2=O)cc1 (centres undefined)	-1	-1	0	0	0	5.1*
CC(C(=O)Nc1ccc2c(c1)OCCO2)N(C)Cc1c(F)cccc1Cl (centres undefined)	0	0	-2	-1	1	4.5*
O=C(NCCN1CCN(Cc2ccccc2)CC1)c1ccc(CS(=O)(=O)c2c(Cl)cccc2Cl)o1	-2	.	-1	-4	0	0
O=C1NC[C@H](CCCCN2C[C@H](Cc3ccccc3)N(CC3CCCCC3)C(=O)C2=O)N(CCC2CCCCC2)C1=O	1.4*	.	-1	1	0	.
CCc1nnc(NC(=O)c2ccc(S(=O)(=O)N(CCOC)CCOC)cc2)o1	0	5	-2	2	0	0
COc1ccc(NC(=O)COc2coc(CN3c4ccccc4CC3C)cc2=O)cc1 (centres undefined)	-1	.	-2	-3	-2	0
CCCCNC(=O)C1CCCN1C(=O)Nc1cc(C)cc(C)c1 (centres undefined)	-1	.	0	-2	1	.
Cc1c(C(O)(c2ccccc2)c2ccccc2)[n+]2ccccc2n1C	-1	.	-1	-2	.	.
O=C(c1cccs1)N(CCN1CCCCC1)CC1CCCN(C2CCCC2)C1 (centres undefined)	0.9*	.	3	8	0	0
CC(C)C[C@H]1CNC(=O)C(=O)N1CC1CCN(CC2CCC(C(C)(C)C)CC2)CC1 (some centres undefined)	-1	.	0	2	4.1*	-1
CC/C(=N\NC(=O)c1c(-c2ccccc2)noc1C)c1ccc(C)o1	-1	2	-1	1	0	-1
CCc1nc2ccc(C(=O)NCCc3ccccn3)cn2c1N(C)Cc1ccc(N(C)C)cc1	-1	.	0	-1	-1	.
C[C@H](CO)N1C[C@H](C)[C@@H](CN(C)C(=O)NC2CCCCC2)Oc2ccc(NC(=O)CCC(F)(F)F)cc2C1=O	-1	.	0	-1	0	3
O=C(CCc1nnc(-c2ccc3c(c2)OCO3)o1)N1CCC(c2ccc(F)cc2)C1 (centres undefined)	1	-3	1	8	1	5.0*
COc1cccc(CN2CCN(Cc3cc(OC)c(OC)c(OC)c3)CC2)c1OC	1.3*	.	4	2	0	-2
CC(C)(C)NC(=O)NC(=O)Cn1ccsc1=N	-1	3	-3	0	0	2
Cc1ccc(C)c(NC(=O)Cn2nnc(-c3ccncc3)n2)c1	-1	.	4	0	1	.
COc1cc(NC(=O)c2ccc3snnc3c2)cc(OC)c1	-1	0	-1	4	0	0
Cc1cccc2sc(NC(=O)c3ccc(Cl)s3)nc12	1.1*	1	2	5	0	1
O=C1CCC(C(=O)NCCN2C(=O)S/C(=C\c3cccnc3)C2=O)=NN1	1.2*	-3	-1	1	0	0

Screening data from PubChem BioAssay.
